Bioassay records: PubChem, National Center for Advancing Translational Sciences (NCATS)
In the library only some 9.9% were active in any assay of this set; here they are far more common.
Tau fluor cs: counter-screen for tau fibril formation inhibitors; 280,000 tested, 0.93% active; Potency, µM (series often up to 57.7 µM), for inactives: top-dose activity change, negative = decrease; tau K18 P301L Alexa594 fluorescence, heparin fibrillization; AID 1463; also: nearly all actives have a fitted effect of over 55% in size
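Human K18 P301L tau (15 uM unlabeled plus 0.24 uM Alexa 594-labeled, final) in 100 mM sodium acetate pH 7 was mixed with compound and 20 uM heparin and incubated 6 hr at 37 C.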
KDM4E inh: JMJD2E (human) inhibition | JMJD2E catalytic domain, FDH-coupled NADH fluorescence (FDH is formaldehyde dehydrogenase) | 230,000 tested, 1.6% active | AID 2147 | Potency, µM (doses to about 57.1 µM), inactives show top-dose activity change, negative = inhibition, hits mostly inhibitors; active = well fitted inhibition curve with a large enough effect, not every such curve was filed as active; inconclusive = small, poorly fitted or top-dose-only effect, or another doubt; inactive = no such curve, though single readings can be large or run the other way;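 also: 0% = wells with enzyme and -100% = buffer wells without enzyme; nearly all actives have a fitted effect of over 50% in size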
ALDH1A1 block: blocks purified human ALDH1A1 activity; Potency, µM (doses to about 75.3 µM), for inactives: at the highest dose activity, negative = inhibition, usual class: inhibitors; P00352; Purified ALDH1A1, NADH fluorescence, propionaldehyde substrate; 220,000 tested, 7.3% active; active = well fitted inhibition curve with a large enough effect, not every such curve was filed as active; inconclusive = small, poorly fitted or top-dose-only effect, or another doubt; inactive = no such curve, though single readings can be large or run the other way;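 also: plate controls were no enzyme wells and a reference inhibitor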
Target sequence (P00352 whole entry, looked up): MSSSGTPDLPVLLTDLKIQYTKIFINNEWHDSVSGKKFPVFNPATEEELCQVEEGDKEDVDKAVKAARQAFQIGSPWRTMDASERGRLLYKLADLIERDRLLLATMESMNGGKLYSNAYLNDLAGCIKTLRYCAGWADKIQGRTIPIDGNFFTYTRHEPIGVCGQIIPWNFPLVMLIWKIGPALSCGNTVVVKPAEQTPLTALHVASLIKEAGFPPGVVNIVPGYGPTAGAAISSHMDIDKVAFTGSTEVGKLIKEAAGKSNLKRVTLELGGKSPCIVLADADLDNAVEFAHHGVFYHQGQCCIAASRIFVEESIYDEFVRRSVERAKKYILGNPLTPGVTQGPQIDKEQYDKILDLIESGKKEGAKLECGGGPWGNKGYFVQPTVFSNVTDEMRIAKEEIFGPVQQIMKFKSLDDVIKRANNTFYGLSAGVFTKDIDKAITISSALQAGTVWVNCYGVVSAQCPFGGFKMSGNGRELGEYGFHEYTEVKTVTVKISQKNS
Tau FP inhib: inhibitors of human tau fibril formation; AID 1468; Potency, µM (series often up to 57.7 µM), for inactives: at the top dose activity, negative = inhibition, hits mostly inhibitors; 280,000 tested, 0.39% active; P10636; K18 P301L tau heparin fibrillization, Alexa594 FP, 6 h; also: nearly all actives have a fitted effect of over 55% in size
Target sequence (P10636 561-689 P618L limits assumed): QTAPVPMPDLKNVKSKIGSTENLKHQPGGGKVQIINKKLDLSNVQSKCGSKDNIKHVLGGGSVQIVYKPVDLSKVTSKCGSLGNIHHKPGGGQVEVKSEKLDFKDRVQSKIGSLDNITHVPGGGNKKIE
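Heparin (20 uM) drove fibril formation of recombinant tau K18 P301L, 15 uM unlabeled with 0.24 uM Alexa 594 label, for 6 hr at 37 C in 100 mM sodium acetate pH 7. Fluorescence polarization (555/632 nm) read 1 hr after 30 uM ThT.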
HPGD block: inhibitors of human 15-hydroxyprostaglandin dehydrogenase (HPGD). 150,000 tested, 4.3% active. AID 894. purified HPGD, NADH fluorescence kinetic, PGE2 substrate. Potency, µM, for inactives: at the top dose activity change, negative = inhibition, hits mostly inhibitors; active = well fitted inhibition curve with a large enough effect, not every such curve was filed as active; inconclusive = small, poorly fitted or top-dose-only effect, or another doubt; inactive = no such curve, though single readings can be large or run the other way
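NADH formation kinetics: reaction with 30 uM PGE2 and 1 mM NAD+ (final), 20 nM enzyme, Tris-HCl pH 8 with Tween 20, after 15 min compound preincubation at room temperature. Fluorescence change, last versus first of five reads.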
Tau fibril ThT: blocks human tau fibril formation measured by thioflavin T. Potency, µM (top dose mostly 57.4 µM), without a hit: at the top dose activity, negative = inhibition, actives largely listed as inhibitors. 270,000 tested, 2.1% active. recombinant tau K18 P301L (four-repeat tau fragment), heparin-induced fibrillization, ThT fluorescence; also: nearly all actives have a fitted effect of over 55% in size
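Tau K18 P301L fragment (15 uM unlabeled plus 0.24 uM Alexa 594-labeled) in 100 mM sodium acetate pH 7 with compound, fibrillization induced by 20 uM heparin for 6 hr at 37 C. Thioflavin T (30 uM) added, fluorescence read after 1 hr (ex 450, em 510 nm).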
* = called active by the depositor; [ ] = dose if it differs, or a comment. Unless noted, calls follow the shape of the dose curve; as a rule, active = well fitted curve in the direction sought with a large enough effect; inconclusive = small, poorly fitted or top-dose-only effect, or another doubt; inactive = no such curve, though single readings can be large; an effect the other way counts as inactive or inconclusive. Unless noted, % is scaled to controls: 0 for no effect and ±100 for the full control effect; potency is read from the fitted curve at half-maximal effect.

How did COCCNC(=S)Nc1ccc(N2CCCCC2)cc1 do in these assays?
Tau fluor cs: -10%; KDM4E inh: -1%; ALDH1A1 block: 8.9µM*; Tau FP inhib: -5%; Tau fibril ThT: inconclusive

How did O=C(O)C1Cc2[nH]cnc2C(c2ccccc2O)N1 (stereo unspecified) do in these assays?
Tau fluor cs: -2%; KDM4E inh: 32µM*; ALDH1A1 block: -4%; Tau FP inhib: -2%; HPGD block: -7%; Tau fibril ThT: -6%

What do the screens show for `COc1ccc2c(c1OC)CN(C)CCc1cc3c(cc1C(O)C2)OCO3` (stereo unspecified)?
Tau fluor cs: -14%; KDM4E inh: -7%; ALDH1A1 block: inconclusive; Tau FP inhib: 3%; HPGD block: -3%; Tau fibril ThT: -16%

How did O=S(=O)(/N=C(/c1ccccc1)N1CCCCC1)c1ccccc1 do in these assays?
Tau fluor cs: -1%; KDM4E inh: -2%; ALDH1A1 block: inconclusive; Tau FP inhib: 2%; HPGD block: -11%; Tau fibril ThT: 0%

What do the screens show for `COc1ccc(Cl)cc1NS(=O)(=O)c1ccc2c(c1)NC(=O)CC(=O)N2`?
Tau fluor cs: -8%; Tau FP inhib: -5%; Tau fibril ThT: -4%

How did O=C(c1cccs1)N1CCN(Cc2ccccn2)CC1 do in these assays?
Tau fluor cs: 21%; KDM4E inh: -5%; ALDH1A1 block: 15µM*; Tau FP inhib: 2%; Tau fibril ThT: 13%

Results for CCCCNc1nc2ccccc2n1CC(=O)Nc1c(C)cccc1CC ?
Tau fluor cs: -5%; KDM4E inh: -1%; ALDH1A1 block: -4%; Tau FP inhib: -3%; HPGD block: -6%; Tau fibril ThT: -1%

Results for COC(=O)C1=C(O)/C(=C\c2cc(C)n(-c3ccc(F)cc3)c2C)N=C1C ?
Tau fluor cs: -23%; KDM4E inh: inconclusive; ALDH1A1 block: -1%; Tau FP inhib: 0%; Tau fibril ThT: inconclusive

Results for O=C(/C=C\c1ccccc1OC(=O)c1ccccc1F)c1cc2ccccc2o1 ?
Tau fluor cs: 11%; KDM4E inh: 4%; ALDH1A1 block: 30%; Tau FP inhib: 3%; HPGD block: 28µM*; Tau fibril ThT: 14%

Results for O=C(C1Cc2ccccc2O1)N1CCCCC1 (stereo unspecified) ?
Tau fluor cs: 0%; KDM4E inh: -6%; ALDH1A1 block: -3%; Tau FP inhib: 1%; HPGD block: 25µM*; Tau fibril ThT: 0%

How did Nc1nn(-c2ccccc2Cl)cc1-c1nn[nH]n1 do in these assays?
Tau fluor cs: 2%; KDM4E inh: 0%; Tau FP inhib: -6%; Tau fibril ThT: -2%

What do the screens show for `CN(C)c1ccnc2sc3c(SCc4ccc(Cl)cc4)ncnc3c12`?
Tau fluor cs: -13%; KDM4E inh: 0%; ALDH1A1 block: 1%; Tau FP inhib: 4%; HPGD block: 16µM*; Tau fibril ThT: -13%

How did COc1ccc(N=N/C(=C\O)C(=O)c2cccs2)cc1 do in these assays?
Tau fluor cs: inconclusive; KDM4E inh: -6%; ALDH1A1 block: 14µM*; Tau FP inhib: 4%; Tau fibril ThT: 13µM*

How did CCOc1ccc(-n2c(C)nc3cc(C(=O)NCc4ccco4)ccc32)cc1 do in these assays?
Tau fluor cs: -1%; KDM4E inh: 4%; ALDH1A1 block: inconclusive; Tau FP inhib: 5%; HPGD block: 8.9µM*; Tau fibril ThT: -8%

Results for COc1ccccc1CNC(=O)c1cnccn1 ?
Tau fluor cs: -10%; KDM4E inh: -4%; ALDH1A1 block: -1%; Tau FP inhib: -3%; HPGD block: -11%; Tau fibril ThT: -19%

How did COc1ccccc1C(=O)Nc1ccc(C(=O)OCc2cc(=O)n3nc(C4CC4)sc3n2)cc1 do in these assays?
Tau fluor cs: 8%; Tau FP inhib: 3%; Tau fibril ThT: -7%

Results for O=C(O)Cn1c(SCc2cccc3ccccc23)nc2ccccc21 ?
Tau fluor cs: 4%; KDM4E inh: 4%; ALDH1A1 block: 2%; Tau FP inhib: 7%; HPGD block: 25µM*; Tau fibril ThT: 1%

Results for COc1ccc(NC(=O)Cn2c(=O)n(-c3cccc(C(F)(F)F)c3)c(=O)c3sccc32)cc1 ?
Tau fluor cs: 12%; Tau FP inhib: -13%; Tau fibril ThT: inconclusive

Results for COc1cc(/C=C2\SC(=O)N(c3ccc(Cl)cc3)C2=O)cc([N+](=O)[O-])c1O ?
Tau fluor cs: inconclusive; KDM4E inh: -16%; ALDH1A1 block: -5%; Tau FP inhib: 3%; Tau fibril ThT: 18µM*

Results for Cc1ccc(OCC(=O)N/N=C/c2cn(Cc3ccccc3)c3ccccc23)cc1 ?
Tau fluor cs: inconclusive; KDM4E inh: -12%; ALDH1A1 block: inconclusive; Tau FP inhib: 9%; HPGD block: -16%; Tau fibril ThT: inconclusive

How did Cn1c(=O)c([N+](=O)[O-])c(NCCc2ccccc2)c2ccccc21 do in these assays?
Tau fluor cs: -15%; KDM4E inh: 1%; ALDH1A1 block: -8%; Tau FP inhib: -6%; HPGD block: 16µM*; Tau fibril ThT: inconclusive

How did Cc1ccc(S(=O)(=O)Nc2cc(=O)[nH]c(SCC(=O)Nc3cccc(C)c3)n2)cc1 do in these assays?
Tau fluor cs: inconclusive; KDM4E inh: -2%; Tau FP inhib: 16µM*

Results for O=C(CSc1nc2ccccc2o1)N/N=C/c1ccccc1 ?
Tau fluor cs: -16%; KDM4E inh: 10%; ALDH1A1 block: 5%; Tau FP inhib: -9%; HPGD block: -7%; Tau fibril ThT: -4%

How did Cc1cccc(OC(=O)c2cc(-c3ccc4c(c3)OCCO4)on2)c1C do in these assays?
Tau fluor cs: -24%; Tau FP inhib: -9%; Tau fibril ThT: -15%

What do the screens show for `O=C(Nc1ccc(-n2nncc2-c2ccco2)cc1)c1cccc(F)c1`?
Tau fluor cs: -23%; KDM4E inh: -4%; ALDH1A1 block: inconclusive; Tau FP inhib: -1%; HPGD block: 13µM*; Tau fibril ThT: -19%

Results for COc1ccc(Cl)cc1NC(=O)CN1CCc2ccccc21 ?
Tau fluor cs: -28%; KDM4E inh: -5%; ALDH1A1 block: 7.9µM*; Tau FP inhib: 2%; Tau fibril ThT: -14%

What do the screens show for `O=C(CCN1Cc2ccccc2C1)c1ccc2c(c1)OCCO2`?
Tau fluor cs: 3%; KDM4E inh: -16%; ALDH1A1 block: 1.3µM*; Tau FP inhib: 12%; HPGD block: -12%; Tau fibril ThT: inconclusive

How did Cc1c(/C=N/Nc2nc3ccccc3[nH]2)c2ccccc2n1C do in these assays?
Tau fluor cs: 14µM*[quencher]; KDM4E inh: inconclusive; Tau FP inhib: 18%

How did CCOc1ccc2[nH]c(=O)c(CN(Cc3ccco3)C(=O)c3ccc(Br)cc3)cc2c1 do in these assays?
Tau fluor cs: 7%; KDM4E inh: inconclusive; ALDH1A1 block: 4.5µM*; Tau FP inhib: -12%; HPGD block: -20%; Tau fibril ThT: inconclusive
